Tests used:
[1] = molecular target: T1, Aspartate--tRNA(Asp/Asn) ligase (Mycobacterium tuberculosis (strain ATCC 25618 / H37Rv)) (UniProt P9WFW3); assay: Assay for Asp RNA synthetase-1 from Mycobacterium tuberculosis; format: functional; parameters: scale not given: direction of the effect not stated beside the values; conditions: 30 µM; also: in the data most compounds retested in dose-response had high values
T1 sequence (whole entry): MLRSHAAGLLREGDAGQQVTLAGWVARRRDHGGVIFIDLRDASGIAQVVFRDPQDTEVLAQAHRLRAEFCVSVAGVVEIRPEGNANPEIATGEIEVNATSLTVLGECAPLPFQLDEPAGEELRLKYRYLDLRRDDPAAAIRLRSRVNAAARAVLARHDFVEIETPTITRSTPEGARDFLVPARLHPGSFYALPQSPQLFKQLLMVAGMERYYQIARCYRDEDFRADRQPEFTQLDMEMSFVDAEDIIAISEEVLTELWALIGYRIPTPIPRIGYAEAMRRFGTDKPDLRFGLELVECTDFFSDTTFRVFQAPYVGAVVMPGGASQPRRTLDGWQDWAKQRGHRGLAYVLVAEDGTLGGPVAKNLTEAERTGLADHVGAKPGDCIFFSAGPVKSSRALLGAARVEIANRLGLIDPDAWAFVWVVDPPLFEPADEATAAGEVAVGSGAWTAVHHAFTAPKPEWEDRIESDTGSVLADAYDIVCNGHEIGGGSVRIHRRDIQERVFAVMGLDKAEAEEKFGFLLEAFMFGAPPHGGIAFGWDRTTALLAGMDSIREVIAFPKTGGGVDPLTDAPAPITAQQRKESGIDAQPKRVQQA

[2] = molecular target: Shiga toxin 2 (Escherichia coli O157:H7) (UniProt P09385+P09386); assay: E. coli 0.157:H7 Shiga Toxin SOP - stx2 screening assay; format: functional; parameters: scale not given: direction of the effect not stated beside the values; conditions: 30 µM

SMILES	Percent Effect [1] [%]	Percent Effect [2] [%]
O=C(NCCCN1CCCC1)c1n[nH]c(=O)c2ccccc12	-3.43	-6.83
Fc1cccc(N2CCCC3(C2)CN(c2ncccn2)CCO3)c1 (stereo unspecified)	2.81	-2.38
Cc1nc(N2CC[C@@H](NC(=O)c3cnccn3)[C@H](O)C2)c2ccsc2n1	-1.04	-6.15
c1cc(OCc2ccc3c(c2)OCCO3)ccc1CNC1CC1	-1.05	-54.3
NC(=O)CCN1CCC(C(=O)c2cc(F)ccc2F)CC1	0.12	-0.638
CC(O)CN1CCN(Cc2csc(-c3ncccn3)n2)CC1 (stereo unspecified)	2.19	-19.8
CN(CCCOc1ccccc1)C(=O)CN1CCc2cncnc2C1	5.73	9.42
O=C(c1ccc(Br)o1)N1CCCCC1Cn1cccn1 (stereo unspecified)	4.78	-8.55
Fc1ccc(CN2CCC(c3n[nH]c4ncccc34)CC2)cc1F	5.4	15.2
Cc1ccc(C(=O)N2CCC3(CCC(=O)N(CC(N)=O)C3)CC2)c(O)c1	-0.585	-12.4
CN(C)CCN1CCCC12CCN(C(=O)c1cnccn1)CC2	1.96	0.984
COCCN1C(=O)[C@]2(CC[C@@H]3CN(C(=O)NC4CCCC4)C[C@@H]32)N=C1C	0.379	-4.86
COc1c(C2CCCN2Cc2csc(C(C)C)n2)c(C)nn1C (stereo unspecified)	-1.4	-10.7
Cn1cc(C2CCCN2C(=O)CCCOc2ccc(F)cc2F)cn1 (stereo unspecified)	-2.66	13.7
O=C(CCN1CCC(C(=O)c2cc(F)ccc2F)CC1)NC1CC1	1.41	-24.2
Cc1ccc(C(=O)N2CCC3(CCN(C(=O)c4cccnc4)C3)CC2)o1	5.85	-10.6
CC(C)C1CN(c2ncc(F)cn2)CCC(=O)N1Cc1ccc(F)cc1 (stereo unspecified)	1.56	-4.93
Cc1occc1C(=O)N1CCOCC2(CCN(Cc3nccs3)C2)C1 (stereo unspecified)	-0.802	-26.4
